Holding throughout (assay): NCI-60 one-dose screen, 48 h (100 = growth as untreated, 0 = no growth, -100 = all killed)
One test deals with DU-145 prostate. The note with it: 10 µM unless noted.
The subject of a further test is K-562 leukemia. The settings on record: 10 µM unless noted.
The test system of another test is MALME-3M melanoma. The settings on record: 10 µM unless noted.
The next test relates to MDA-MB-231 breast. The note with it: 10 µM unless noted.
Another test concerns RXF 393 renal. The settings on record: 10 µM unless noted.
The next test concerns SF-268 CNS. The note with it: 10 µM unless noted.
The next test relates to SF-295 CNS. The settings on record: 10 µM unless noted.
The next test deals with SF-539 CNS. The note with it: 10 µM unless noted.
Another test concerns UACC-257 melanoma. The note with it: 10 µM.
The test system of the next test is M14 melanoma. The note with it: 10 µM unless noted.

This passage reports growth results from PubChem BioAssay (NCI).

Molecules are shown by their SMILES. Compounds without any hit were thinned out: in the full panel of roughly 83,000, 20% have a hit.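 96-well plates, one dose, 48 hours. Percent growth reported; active if below 10.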 Values without a mark were called inactive. The source made the active and inactive calls.

As to `C=C(C)[C@@H]1CC[C@]2(C(=O)ON)CC[C@]3(C)[C@H](CC[C@@H]4[C@@]5(C)C/C(=C/c6ccc(Br)cc6)C(=O)C(C)(C)[C@@H]5CC[C@]43C)[C@@H]12`, the growth in the test on DU-145 prostate is 79.2%; in the test with K-562 leukemia, 46.3%; in the test with MALME-3M melanoma, 83.2%; in the test with MDA-MB-231 breast, 80.6%; with RXF 393 renal, 78.4%; in the test with SF-268 CNS, 81.1%. For the same molecule, the growth in the test on SF-295 CNS was 74.9%; in the test with SF-539 CNS, 75.9%; in the test with UACC-257 melanoma, 81.1%; in the test with M14 melanoma it was 76%.

For the molecule `O=C(NNc1nc2cc(F)cc(F)c2n2cccc12)c1ccncn1`, the growth with DU-145 prostate is 18.7%; in the test on K-562 leukemia it was 8.02% (active); with MALME-3M melanoma, 28.3%; in the test with MDA-MB-231 breast it was 32.2%; in the test with RXF 393 renal it was 18.8%; with SF-268 CNS, 12.5%. For the same molecule, the growth was 15.1% in the test on SF-295 CNS, 7.47% (active) with SF-539 CNS, 5.21% (active) in the test on UACC-257 melanoma and 4.27% (active) with M14 melanoma.

Take `CCC(=O)Nc1cc(Nc2cc(NC3CC3)n3ncc(C#N)c3n2)ccc1C`: the growth with DU-145 prostate was 44.7%; in the test with K-562 leukemia, 22.9%; in the test with MALME-3M melanoma it was 30.8%; in the test on MDA-MB-231 breast it was 19.5%; in the test with RXF 393 renal it was -8.35% (active); in the test with SF-268 CNS it was 35%. Further, the growth in the test on SF-295 CNS is 21.7%; with SF-539 CNS it was 21.8%; in the test on UACC-257 melanoma, 34.2%; in the test with M14 melanoma, 14.9%.

For the molecule `Cc1cc(=O)n2nc(-c3cn(C)c4ccc(Cl)cc34)sc2n1`, the growth with DU-145 prostate was 90.1%; with K-562 leukemia, 99.2%; in the test on MALME-3M melanoma it was 93%; in the test with MDA-MB-231 breast, 82.3%; in the test on RXF 393 renal, 59.5%; in the test on SF-268 CNS, 87%. The growth with SF-295 CNS was 105%; in the test with SF-539 CNS, 83%; in the test with UACC-257 melanoma it was 97%; with M14 melanoma, 92%.

As for `CCOC(=O)C1=C(C)Nc2nc3ccccc3n2C1c1cccc(Br)c1` (stereo not given), the growth in the test on DU-145 prostate is 93.3%; in the test with K-562 leukemia, 29.9%; in the test on MALME-3M melanoma it was 51.9%; in the test with MDA-MB-231 breast, 79%; with RXF 393 renal it was 99.7%; in the test with SF-268 CNS it was 94.7%. In addition, the growth in the test with SF-295 CNS is 60.7%; in the test with SF-539 CNS, 85.8%; in the test on UACC-257 melanoma, 87.1%; in the test on M14 melanoma it was 63.4%.

Consider `CN1CCN(Cc2ccc(NC(=O)c3cncc(C#Cc4cnc5ccc(O[C@H]6CCOC6)nn45)c3)cc2C(F)(F)F)CC1`, for which the growth was -78.9% (active) in the test on DU-145 prostate; 0.583% (active) in the test with K-562 leukemia; -87.5% (active) in the test on MALME-3M melanoma; -59.7% (active) in the test on MDA-MB-231 breast; -76.9% (active) in the test with RXF 393 renal; -63.8% (active) with SF-268 CNS. Moreover, the growth in the test with SF-295 CNS is -81.8% (active); in the test on SF-539 CNS, -92% (active); in the test with UACC-257 melanoma, -52% (active); in the test with M14 melanoma, -87.2% (active).

As to `Cc1ccc(Cc2cnc(NC(=O)/C(C#N)=C/c3ccc(-c4ccc(Cl)cc4)o3)s2)cc1`, the growth with DU-145 prostate was 84%; in the test on K-562 leukemia, 88.7%; in the test on MALME-3M melanoma, 98.8%; in the test with MDA-MB-231 breast it was 97.4%; with RXF 393 renal, 61%; with SF-268 CNS it was 95.3%. The growth is 102% in the test with SF-295 CNS, 98.4% in the test on SF-539 CNS, 100% in the test with UACC-257 melanoma and 95.9% in the test with M14 melanoma.

On to `CCOC(=O)c1c(NCC(=O)Nc2ccc(Br)cc2)sc2c1CCCC2`, for which the growth was 66.7% in the test with DU-145 prostate; 10.8% in the test on K-562 leukemia; 21.7% in the test with MALME-3M melanoma; 36.5% in the test on MDA-MB-231 breast; -50.1% (active) with RXF 393 renal; 58.4% in the test with SF-268 CNS. Moreover, the growth was 39.1% in the test with SF-295 CNS, 12% in the test with SF-539 CNS, 76.2% in the test with UACC-257 melanoma and 46.3% with M14 melanoma.

With `Nc1ccc(-c2nnc(SCc3ccc(O)c4ncccc34)o2)cc1`, the growth in the test with DU-145 prostate is 9.69% (active); with K-562 leukemia, 3.52% (active); in the test with MALME-3M melanoma it was -2.77% (active); in the test on MDA-MB-231 breast, 33.8%; with RXF 393 renal, -14.8% (active); with SF-268 CNS it was 1.12% (active). Further, the growth was -21.6% (active) in the test with SF-295 CNS, -14.1% (active) in the test on SF-539 CNS, -20.4% (active) in the test with UACC-257 melanoma and -38.8% (active) in the test with M14 melanoma.

On to `O=C1/C(=C/c2ccc([N+](=O)[O-])cc2)SC(=Nc2ccccc2)N1Nc1ccccc1`, for which the growth in the test on DU-145 prostate is 63.5%; in the test on K-562 leukemia, 17.8%; with MALME-3M melanoma it was 90.3%; with MDA-MB-231 breast it was 54.7%; with RXF 393 renal, 58.9%; in the test on SF-268 CNS, 73%. Moreover, the growth in the test on SF-295 CNS was 87.1%; in the test with SF-539 CNS, 65.1%; with UACC-257 melanoma it was 89.7%; in the test on M14 melanoma, 80.1%.

Take `COc1cc2oc(-c3cccc(NC(=O)c4cc(NC(=O)[C@H](C)NC(=O)OC(C)(C)C)ccc4C)c3)cc(=O)c2c(OC)c1OC`: the growth is 62.2% with DU-145 prostate; 47.4% in the test on K-562 leukemia; 92.5% in the test on MALME-3M melanoma; 65.1% in the test with MDA-MB-231 breast; 67.7% with RXF 393 renal; 79.4% with SF-268 CNS. The growth in the test on SF-295 CNS is 65.5%; in the test with SF-539 CNS, 79.4%; in the test on UACC-257 melanoma, 118%; in the test on M14 melanoma, 97.9%.

As for `C/C(=C(/C)C1CC1CCN(C(=O)c1ccccn1)S(=O)(=O)c1ccc(C)cc1)C1CCCCC1` (stereo not given), the growth in the test on DU-145 prostate was 98.9%; in the test on K-562 leukemia, 96.8%; in the test on MALME-3M melanoma, 104%; in the test with MDA-MB-231 breast, 91.5%; in the test with RXF 393 renal, 115%; in the test on SF-268 CNS, 97.5%. For the same molecule, the growth in the test with SF-295 CNS is 90.4%; in the test on SF-539 CNS it was 99.4%; with UACC-257 melanoma, 96.7%; in the test on M14 melanoma, 101%.

Regarding `Cc1cc(Cl)cc(NS(=O)(=O)c2ccc(-c3cnc(C4CC4)o3)cc2)c1`, the growth was 24.7% with DU-145 prostate; 8.81% (active) in the test with K-562 leukemia; 65.4% in the test with MALME-3M melanoma; 35.4% in the test with MDA-MB-231 breast; -0.916% (active) in the test with RXF 393 renal; 61.7% with SF-268 CNS. Also, the growth with SF-295 CNS was 1.04% (active); in the test on SF-539 CNS it was 6.15% (active); in the test on UACC-257 melanoma, 68.2%; in the test on M14 melanoma, 13.1%.
